Screening results (PubChem)
PAFAH1B2 FP inh: blocks human PAF acetylhydrolase 1b catalytic subunit 2. P68402. recombinant PAFAH1B2, FP-rhodamine activity probe, fluorescence polarization. inhibition, % at 3.39 µM. 340,000 compounds, 1.2% hits;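 active means inhibition above the mean of all tested compounds plus 3 SD, cut at about 24% in these data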;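 further: 0% = enzyme with DMSO and 100% = wells lacking PAFAH1B2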
Target sequence (P68402 whole entry, looked up): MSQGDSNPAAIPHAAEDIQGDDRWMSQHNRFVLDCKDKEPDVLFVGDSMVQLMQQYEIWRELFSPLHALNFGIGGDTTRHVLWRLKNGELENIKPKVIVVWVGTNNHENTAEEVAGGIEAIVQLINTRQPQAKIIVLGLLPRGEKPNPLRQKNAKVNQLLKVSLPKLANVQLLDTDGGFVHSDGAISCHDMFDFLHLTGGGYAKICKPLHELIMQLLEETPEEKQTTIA
pPAFAH inh: inhibitors of human plasma PAF acetylhydrolase (pPAFAH); AID 463082; recombinant pPAFAH, FP-rhodamine probe fluorescence polarization; inhibition, % at 3.39 µM; Q13093; 330,000 compounds, 1.5% hits;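 active means inhibition above the mean inhibition across the screen plus 3 SD, cut at about 25% in these data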;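 further: inhibitors block binding of the rhodamine activity-based probe so polarization drops; 0% = enzyme with DMSO and 100% = wells lacking pPAFAH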
Rin1 Abl inh: inhibitors of human Rin1-Abl protein interaction. inhibition, % at 7.35 µM. 360,000 compounds, 0.4% hits. AID 588664. TR-FRET Rin1/Abl binding, biochemical; in the data active means inhibition above about 5%, passing the limit was not always enough
E coli Lon inh: E. coli protease La inhibition; inhibition, % at 7.94 µM; purified E. coli Lon protease, fluorescence polarization; P0A9M0; 360,000 compounds, 0.42% hits; in the data active means inhibition above about 13%, passing the limit was not always enough;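 further: 0% = enzyme with probe and DMSO and 100% = no enzyme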
PAFAH1B3 FP inh: blocks human PAF acetylhydrolase 1B catalytic subunit 3. 340,000 compounds, 0.28% hits. recombinant PAFAH1B3, FP-rhodamine probe, fluorescence polarization. Q15102. inhibition, % at 3.39 µM;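 active means inhibition above the screen-wide average of all tested compounds plus 3 SD, cut at about 25% in these data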;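 further: 0% = enzyme with DMSO only and 100% = wells lacking PAFAH1B3 protein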
Target sequence (Q15102 whole entry, looked up): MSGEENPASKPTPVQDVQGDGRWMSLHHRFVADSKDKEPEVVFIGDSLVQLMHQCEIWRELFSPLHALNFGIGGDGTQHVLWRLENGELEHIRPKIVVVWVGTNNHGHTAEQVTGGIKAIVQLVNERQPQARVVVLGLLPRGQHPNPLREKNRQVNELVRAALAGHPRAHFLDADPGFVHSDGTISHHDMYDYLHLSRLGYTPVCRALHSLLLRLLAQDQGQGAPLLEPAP
PAFAH2 FP inh: PAFAH2 (human) inhibition; inhibition, % at 3.39 µM; 340,000 compounds, 0.99% hits; AID 492956; Q99487; recombinant PAFAH2, FP-rhodamine activity probe, fluorescence polarization;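 active means inhibition above the mean over all tested compounds plus 3 SD, cut at about 30% in these data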;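 further: inhibitors block probe labeling of enzyme so polarization drops; 0% = enzyme with DMSO and 100% = wells lacking PAFAH2 protein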
* marks the source's active call; other numbers are inactive results; / = no result shown. Sampled rows, rich in hits. Any-hit rate of the full collection: about 3.1%.

SMILES	PAFAH1B2 FP inh	pPAFAH inh	Rin1 Abl inh	E coli Lon inh	PAFAH1B3 FP inh	PAFAH2 FP inh
CCOC(=O)c1cc(-c2ccccc2)sc1NC(=O)CSc1nncs1	2	24	1	7	12	-6
Cc1ccc(-c2cnc(C(O)c3ccc(Cl)cc3C)[nH]2)cc1 (stereo unspecified)	/	/	2	-10	/	/
C[C@@H](C(=O)OCC(=O)c1ccc(F)c(F)c1)N1C(=O)C2CCCCC2C1=O (stereo partly specified)	3	28*	2	3	3	20
O=C(Nc1nc2c(Cl)cccc2s1)C1CC1	1	3	4	-8	10	4
O=S1(=O)CCOC[C@H](c2ccccc2)N1Cc1cccc(Cl)c1	29*	6	2	5	-1	4
Cc1nnc(SCC(=O)N(Cc2ccccc2)C(C)(C)C)[nH]c1=O	25*	0	3	-5	7	4
COc1cc(NC(=O)Nc2ccc(Cl)c(Cl)c2)c(C(=O)O)cc1OC	25*	30*	-2	-8	4	14
Cc1nn(CC(=O)N(C)C2CCS(=O)(=O)C2)c(C)c1S(=O)(=O)N(C)C (stereo unspecified)	6	-1	-1	3	2	-5
CCCS(=O)(=O)NC(=O)C1(C)CCN(C(=O)c2ccc(OC)c(F)c2)C1 (stereo unspecified)	/	/	-4	-5	/	/
COCCNC(=O)C1CCCN(C(=O)c2sccc2C)CC1 (stereo unspecified)	/	/	-2	-7	/	/
O=C(Cc1n[nH]c(=O)c2ccccc12)Nc1ccc(-c2nnc3n2CCCCC3)cc1	1	1	6	-2	7	3
O=C1C=C(Nc2ccccc2C(=O)O)c2ccccc2C1=O	23	24	-7	2	59*	39*
Cc1ccc(NC(=O)C(C)OC(=O)CCN=C2NS(=O)(=O)c3ccccc32)cc1 (stereo unspecified)	0	2	0	-1	6	-5
NC(=O)C1CCN(C2=C(Cl)C(=O)c3ccccc3C2=O)CC1	35*	0	-2	-6	43*	47*
O=C(NCCc1ccc(Cl)cc1)c1ccc(=O)[nH]c1	30*	-5	3	-2	-4	-5
O=C1CCC(=O)N1c1ccccc1OS(=O)(=O)c1ccccc1	4	0	1	-4	2	2
CC(c1ccccc1)C(NC(=O)OCC1c2ccccc2-c2ccccc21)C(=O)O (stereo unspecified)	29*	8	-2	-1	-12	10
Cc1cccc(N2CC(C(=O)Nc3nnc(SCc4ccccn4)s3)CC2=O)c1 (stereo unspecified)	5	27*	1	-6	11	9
COc1ccc(Nc2nc(N)c(C(=O)c3ccc(OC)cc3)s2)cc1	6	26*	-4	2	-19	6
CN(C(=O)c1ccccc1[N+](=O)[O-])c1ccccc1C(=O)NCc1ccccc1	0	0	0	3	-6	1
O=C(O)Cn1c(=O)c(F)cn(C2CCCO2)c1=O (stereo unspecified)	2	8	3	-1	8	2
O=C(CSc1ccc(F)cc1)NCCSc1ccccc1	28*	6	-2	2	12	4
COc1ccc(/C=N/NC(=O)c2cc(C34CC5CC(CC(C5)C3)C4)[nH]n2)cc1O	29*	13	0	1	-1	6
CC(C)=CCC/C(C)=C/CNC(=O)C[C@H]1C[C@H](C(=O)N2CCOCC2)[C@@]2(C)c3[nH]c4cc(-c5ccco5)ccc4c3CCN2C1=O	3	25*	1	-3	1	5
O=C(CSc1nc2ccccc2n1-c1ccccc1)Nc1ncc(Cl)cc1Cl	3	27*	-3	-6	4	-9
SMILES	PAFAH1B2 FP inh	pPAFAH inh	Rin1 Abl inh	E coli Lon inh	PAFAH1B3 FP inh	PAFAH2 FP inh
O=C(NCCCO)C(=O)NCCc1ccc(Cl)cc1	28*	2	0	-6	6	1
CN=c1scc(-c2ccccc2F)n1/N=C/c1ccc[nH]1	6	7	6	-36	9	2
CC(C)n1cc2c(N)ncnc2n1	7	/	0	-5	3	-8
CCCCc1n[nH]c(=S)n1Cc1ccc(Cl)cc1	27*	3	-1	-1	5	1
CCCc1nc2ccc(Cl)cn2c1Cc1ccc(C)cc1	/	/	2	-4	/	/
Cc1cccc(-n2c(SCc3cc(=O)n4ccsc4n3)nc3ccccc32)c1	-13	26*	2	-3	-6	-14
O=C(Cn1nc(C(=O)O)c2ccccc2c1=O)Nc1cc(C(F)(F)F)ccc1-n1cncn1	5	-1	2	3	-3	0
COC(=O)c1cc(S(=O)(=O)N2c3ccccc3CC2C)cn1C (stereo unspecified)	8	4	-3	1	8	8
CCc1ccc(N2CC(C)Cn3c2nc2c3c(=O)[nH]c(=O)n2C)cc1 (stereo unspecified)	6	34*	4	1	0	6
Cc1c(NC(=O)/C(C#N)=C/c2ccc(-c3ccc(Cl)c(Cl)c3)o2)c(=O)n(-c2ccccc2)n1C	3	12	1	5	-10	-5
Cc1ccc(NC(=O)C=NOCC(=O)Nc2cc(C)cc(C)c2)cc1	6	-6	1	-5	4	-1
COc1ccc(C(=O)c2ncc(C(F)(F)F)cc2Cl)cc1	3	2	2	-2	10	8
COc1ccc(NS(=O)(=O)c2cccc(-c3n[nH]c(=S)n3Cc3ccccc3)c2)cc1	14	27*	1	0	8	2
COc1cc(C(=O)OCC(=O)N2CC(C)OC(C)C2)cc(OC)c1OC (stereo unspecified)	3	0	-4	-5	6	-15
O=C(Nc1c2c(nn1-c1ccc(F)cc1)CS(=O)C2)c1ccc(S(=O)(=O)N2CCOCC2)cc1 (stereo unspecified)	26*	-4	-2	-2	5	3
COc1ccc(Nc2nc(OC)nc(OC)n2)cc1	-1	7	-1	-4	1	5
O=C(c1cccnc1)N1CCN(c2ccccc2Cl)CC1	/	1	/	/	/	/
O=C(COC(=O)CNC(=O)C1CCCCC1)Nc1ccc(Cl)cn1	10	5	-2	-7	6	2
Cc1ccc(NC(=O)O/N=C/c2ccc(Br)cc2)cc1	58*	8	-2	3	4	-3
COc1ccc(NS(=O)(=O)c2ccc(NS(=O)(=O)c3cccc(C(=O)O)c3)cc2)cc1	2	15	1	1	0	8
CC1CCN(S(=O)(=O)c2ccc(S(=O)(=O)NCC(=O)C(C)(C)C)cc2)CC1	26*	2	-5	-6	0	-2
